Bioassay records as filed in PubChem BioAssay.
Pf growth 48h – P. falciparum growth inhibition at 48 hours (one generation); P. falciparum luciferase growth in erythrocytes, 48 h; Potency, µM (doses to about 28.7 µM), for the others: at the top dose activity change, negative = inhibition, most hits filed as inhibitors; 5.9% of 310,000 active; active = well fitted inhibition curve with a large enough effect; inconclusive = small, poorly fitted or top-dose-only effect, or another doubt; inactive = no such curve, though single readings can be large or run the other way; also: potency is read from the fitted curve at half-maximal effect; % is scaled to controls: 0 for no effect and ±100 for the full control effect
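Read-out is firefly luciferase luminescence from an integrated reporter in P. falciparum, so falling signal marks reduced parasite growth. Infected erythrocytes were at 2% hematocrit and 0.1% parasitemia (final) in Albumax-supplemented RPMI 1640.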
Shiga inhibitor – inhibitors of Shiga toxin in Vero cells; 9.2% of 290,000 active; Vero cells, Shiga toxin protein synthesis inhibition reporter; AID 2315; inhibition, % at 38.7 µM; in the data active = inhibition mostly above about 28%, no sharp cut-off; inactive = mostly below about 43%; also: 0% is about no effect
SARS PLpro yeast – inhibitors of SARS-CoV papain-like protease in yeast | S. cerevisiae expressing SARS-CoV PLpro, growth rescue | Potency, µM (top dose mostly 32.9 µM), without a hit: at the top dose activity, positive = growth rescue, hits mostly activators | 0.19% of 330,000 active | AID 485353; also: potency is read from the fitted curve at half-maximal effect; 0% is about no effect; nearly all actives have a fitted effect of over 55% in size
CHX counter – counter-screen for Shiga toxin inhibitors: cycloheximide protein synthesis inhibition | cell reporter, cycloheximide protein synthesis inhibition counterscreen | max response, % | 12% of 300,000 active; in the data active = max response mostly above about 13%, no sharp cut-off; inactive = mostly below about 14%; also: read at 38.3 µM for the half of the compounds with a filed dose; 0% is about no effect
NS1 function inh – blocks influenza NS1 protein function | Potency, µM (highest dose often 46.1 µM), for inactives: at the top dose activity, positive = more growth | 0.4% of 270,000 active | AID 2326; also: potency is read from the fitted curve at half-maximal effect; actives are rising curves; nearly all actives have a fitted effect of over 50% in size
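In this qHTS, NS1 from influenza A is expressed in budding yeast, where it slows growth. Cells are switched from glucose to 2% galactose medium (pH 6.0, -URA), treated with compound, and growth recovery is read at OD600.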
Pf growth 96h – inhibits malaria parasite growth, 96 h; Potency, µM (highest dose often 28.7 µM), inactives show top-dose activity change, negative = inhibition, actives largely listed as inhibitors; 6.9% of 320,000 active; P. falciparum luciferase reporter growth, 96 h; AID 504834; active = well fitted inhibition curve with a large enough effect; inconclusive = small, poorly fitted or top-dose-only effect, or another doubt; inactive = no such curve, though single readings can be large or run the other way; also: potency is read from the fitted curve at half-maximal effect; % is scaled to controls: 0 for no effect and ±100 for the full control effect
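Two-generation exposure (96 h) targets delayed-death phenotype. Reporter parasites carrying integrated firefly luciferase, in red cells at 2% hematocrit and 0.05% parasitemia final, kept at 37 C, 5% CO2; luminescence loss indicates inhibition.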
Starred values were filed as active, the others as inactive; i = inactive; ? = inconclusive; nt = no result shown; + = active, no number; [ ] = dose if it differs, or a comment. In the library only some 21% were active in any assay of this set; here they are far more common. Unless noted, calls follow the shape of the full dose curve.

SMILES | Pf growth 48h | Shiga inhibitor | SARS PLpro yeast | CHX counter | NS1 function inh | Pf growth 96h
CCc1nnc(NC(=O)CN2CCN(Cc3ccccc3Cl)CC2)s1 | 0% | -8 | -10% | 9 | 8% | -8%
Cc1onc(C(=O)Nc2sc3c(c2C(N)=O)CCCC3)c1[N+](=O)[O-] | -7% | 34 | -3% | 20* | -47% | -6%
COc1ccc(-c2cc3ccc(OCC(=O)NCC4CCC(C(=O)O)CC4)cc3oc2=O)cc1 (stereo unspecified) | 52% | 29* | ? | 27* | 8% | 118%
CC(=O)c1ccc(-c2c(C3C4C=CCCC4(C)C(=O)N3Cc3ccccc3)ccc3ccccc23)cc1 (stereo unspecified) | nt | 0 | nt | -8 | nt | nt
OCCCN=c1cc(-c2ccccc2)oc2ccc(Cl)cc12 | nt | 97* | 18% | 35* | -15% | ?
O=C(COC(=O)c1ccc[n+]([O-])c1)Nc1cc([N+](=O)[O-])ccc1Cl | nt | nt | 1% | nt | nt | nt
Cc1ccc(N(c2ncnc(N)c2[N+](=O)[O-])C2CCCCC2)cc1 | 22% | -7 | 3% | -2 | 20% | 28%
COc1cccc(/C=C/C(=O)OCC(=O)Nc2ccc(Cl)c(S(=O)(=O)N(C)C)c2)c1 | 11% | 7 | -1% | 8 | nt | -12%
CCOC(=O)C(C(C)C)C(N)Cc1ccc(F)cc1 (stereo unspecified) | -12% | -3 | 2% | -1 | nt | 33%
Cn1c(C(=O)c2ccccc2)nc2ccccc21 | 48% | 58* | 1% | 26* | 3% | 31%
COC(=O)Cc1ccc(O)c(N)c1 | ? | 6 | 1% | -1 | 5% | 1.9µM*
COc1ccc(CCNc2nc(C)nc3c2nnn3Cc2ccccc2)cc1 | 3% | -5 | 0% | 2 | 14% | -17%
CC(C)(C)NC(=O)C(c1cccs1)N(Cc1cccs1)C(=O)c1ccc(CN2CCOCC2)o1 (stereo unspecified) | -19% | 18 | 1% | -2 | nt | -16%
CCN(CC)c1ccc(/C=C(\C#N)C(=O)NCc2ccco2)cc1 | ? | 43* | 3% | 36* | -19% | ?
Cc1cccc(N2CCN(CC(O)COCc3cccs3)CC2)c1C (stereo unspecified) | -1% | 5 | -5% | -4 | 0% | ?
COc1ccccc1CNC(=O)C(=O)c1cn(CC(=O)N2CCCC2)c2ccccc12 | ? | 62* | -1% | 20* | 0% | ?
Cc1nc(-c2ccc(NC(=O)C3CCCCC3)cc2)cs1 | 91% | 137* | -3% | 43* | -5% | nt
COc1ccc2c(CCNC(=O)c3ccco3)c[nH]c2c1 | 39% | 63* | -8% | 49* | -8% | 9%
Cc1ccc(-c2noc(CN(C(=O)c3cccs3)C(C)C)n2)cc1 | -10% | 14 | -3% | 2 | -47% | 15%
c1ccc2c(N3CCOCC3)nc(N3CCOCC3)nc2c1 | ? | 21 | 3% | 10 | 20% | 4.1µM*
Nc1ccccc1C(=O)N1O[C@@H]2C=C[C@H]1C2 | nt | nt | 9% | nt | nt | nt
O=C(Nc1cccnc1Cl)c1cc2c(s1)-c1ccccc1OC2 | 44% | 27* | 22% | 26 | -9% | ?
CC1(C)O[C@@H]2O[C@H]([C@@H]3COC(C)(C)O3)[C@H](N)[C@H]2O1 | nt | nt | nt | nt | -1% | nt
O=C(OCC(=O)N1CCCc2ccccc21)c1cccnc1Cl | 29% | 24 | 9% | 11 | -2% | 18%
COc1cccc(-c2cc3nc(-c4ccccc4)cc(=O)n3[nH]2)c1 | 30% | 34 | -1% | 31 | 6% | 63%
SMILES | Pf growth 48h | Shiga inhibitor | SARS PLpro yeast | CHX counter | NS1 function inh | Pf growth 96h
CCn1c(=O)n(CC)c2cc(S(=O)(=O)Nc3cc(C)cc(C)c3C#N)ccc21 | ? | -4 | -1% | -5 | 6% | nt
CCOC(=O)c1ncn2c1[C@@H]1CCNC1C(=O)c1cc(OC)ccc1-2 (stereo partly specified) | -7% | nt | nt | nt | nt | -11%
COc1cccc(/C=C/c2nc3c(cnn3-c3ccccc3)c(=O)[nH]2)c1 | 35% | 37 | 0% | 15* | -1% | 63%
CC(=O)NC1=NN(C(C)=O)C(c2sccc2C)S1 (stereo unspecified) | nt | -6 | -1% | -2 | -4% | -6%
COc1ccc(C(=O)COC(=O)Cn2[nH]c(=O)c3ccccc3c2=O)c(OC)c1 | -17% | nt | -17% | nt | nt | 20%
O=C(CN1c2ccccc2Sc2ccccc21)N/N=C/c1ccc(Cl)cc1Cl | ? | 11 | -6% | 2 | -1% | ?
Cc1ccc(C)c(OCCCNC2CCCC2)c1C | 12µM* | 16 | 0% | -2 | nt | ?
COc1ccc(C(=O)N/N=C(/C)c2cccc(NC(=O)C(F)(F)F)c2)cc1 | 192% | 73* | 7% | 37* | -10% | 146%
N#Cc1cncc(C#Cc2ccccc2)c1 | 20% | 17 | 1% | 8.8* | -44% | ?
Cc1cccnc1NC(=S)NC(=O)c1oc2ccccc2c1C | 80% | 79* | -1% | 40* | -18% | 37%
O=C(O)c1cc(NN=C2c3ccccc3-c3ccccc32)ccc1Cl | 24% | 20 | -6% | 8 | -55% | 7%
O=C(c1cnn2c(C(F)(F)F)cc(-c3ccccc3)nc12)N1CCCc2ccccc21 | -10% | -2 | -2% | 2 | -2% | nt
Cn1[nH]c(CSc2ccc(Cl)cc2)cc1=O | 449% | 26 | 29% | 20 | nt | 0%
Cc1ccccc1Nc1nc(N)nc(CN(C)Cc2ccccc2Cl)n1 | -2% | 18 | 8% | 31* | 3% | ?
COCCNC(=O)c1ccccc1-c1nc(-c2ccccc2OC)no1 | 31% | 35 | -2% | 15* | 1% | ?
COc1ccc(S(=O)(=O)N(C)CC(=O)NCc2ccccc2)cc1OC | -8% | -1 | 0% | -1 | -1% | 43%
COc1ccc2nc(NCCNC(=S)NCCCN3CCOCC3)c(C#N)cc2c1 | ? | 3 | 6% | -1 | nt | -33%[5.75 µM]
COc1ccc(Cl)cc1NC(=S)NCCCN1CCCC1=O | -3% | -6 | -1% | 1 | nt | 45%
Cc1cc(C)cc(NC(=O)c2ccc(CSc3nnnn3C)cc2)c1 | -8% | 14 | -8% | -4 | -3% | -11%
O=[N+]([O-])c1ccc(S(=O)(=O)CC2CSc3nc4ccccc4n32)cc1 (stereo unspecified) | 1% | -10 | 4% | -4 | 8% | 19%
CCn1c(SCC(=O)N2CCc3ccccc32)nnc1-c1ccco1 | -14% | -6 | 6% | -3 | -10% | ?
CN(c1ccc(C(=O)N/N=C/c2cccc([N+](=O)[O-])c2)cc1)S(=O)(=O)c1ccccc1 | 6.6µM* | -4 | -3% | -3 | 0% | ?
CC(C)(C)c1ccc(-c2nc3c(C#N)c(-c4ccc5c(c4)OCO5)ccn3n2)cc1 | 8.3µM* | -6 | 3% | 4 | 8% | ?
CN(C)c1cccc(C(=O)OCC(=O)NCc2ccco2)c1 | -4% | 18 | 17% | 19* | -3% | 2%
N#C/C(=C(/O)c1ccc(F)cc1)c1nc2ccccc2s1 | 194% | 20 | -9% | 20* | -1% | 29%
